Among all 57,000 sequences or so, about 3,700 (6.5%) were called active. No stated cut-off is given here; in the data, active = GI50 up to about 1.1 µM and inactive = higher. The list is a sample of the results. Potency and affinity values are given separately.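 Interpolation was linear, between the two tested concentrations surrounding the appropriate level; five concentrations were tested over 48 hours in 96-well plates. Here, GI50 denotes the concentration required for 50% inhibition of growth.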
Each substance was assayed on ACHN (assay: NCI tumour cell line growth inhibition, 48 h).

Row | Substance | GI50 [µM]
1 | CISPLATIN, CHEMBL11359 | 1.22
2 | cis-Bis[[(trimethylsilyl)methyl]amino]tetrachloroplatinum(IV), CHEMBL2146191 | 6.25
3 | [Bis(aminomethyl)dimethylsilane]dichloroplatinum (II), CHEMBL2146201 | 12.6
4 | [Bis(aminomethyl)tetramethylenesilane]dichloropaltinum(II), CHEMBL2146205 | 12.3
5 | [Bis(aminomethyl)pentamethylenesilane]dichloropaltinum(II), CHEMBL2146202 | 1.63
6 | mu-(1,7-nanodiamine-N,N')bis-(cis-aminedichloroplatimum (II)), CHEMBL2146215 | 27.8
7 | [Bis(aminomethyl)ethylmethylsilane]tetrachloroplatinum(IV), CHEMBL2146192 | 2.67
8 | [Bis(aminomethyl)pentamethylenesilane]tetrachloropaltinum(IV), CHEMBL2146204 | 1.79
9 | [Bis(aminomethyl)tetramethylenesilane]tetrachloropaltinum(IV), CHEMBL2146189 | 3.69
10 | [Bis(aminomethyl)dimethylsilane]tetrachloroplatinum(IV), CHEMBL2146190 | 4.84
11 | [Bis(aminomethyl)diethylsilane]tetrachloroplatinum(IV), CHEMBL2146203 | 2.99
